# This is a sample that favours compounds with a hit; in the whole collection about 1.2% have one here.
# LAP4 TOR yeast – modulators of TOR pathway LAP4-GFP in S. cerevisiae | S. cerevisiae LAP4-GFP multiplex, flow cytometry GFP, 3 h; median GFP as percent of DMSO wells | GFP response vs DMSO, % at 10 µM | 320,000 tested, 0.34% active | AID 2023;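 active means GFP response vs DMSO above a set limit, about the screen mean plus 3 SD, cut at about 150% in these data; inconclusive means under 70 cell events counted for the yeast strain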
# CIT2-GFP yeast – yeast TOR pathway CIT2-GFP modulation; S. cerevisiae CIT2-GFP strain, flow cytometry, 3 h; 100 means same as DMSO wells; GFP response vs DMSO, % at 10 µM; 320,000 tested, 0.065% active; AID 2029;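 active means GFP response relative to DMSO above a set limit, near the screen mean plus 3 SD, cut at about 150% in these data; inconclusive means Fewer than 70 cells measured for a yeast strain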;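 further: ratio of well median GFP fluorescence to mean of DMSO wells on the plate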
# AGP1-GFP MLPCN – alters AGP1-GFP fluorescence in TOR pathway yeast screen. GFP response vs DMSO, % at 10 µM. S. cerevisiae AGP1-GFP multiplex flow cytometry, 3 h; GFP as percent of DMSO wells. AID 2066. 320,000 tested, 0.02% active;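 active means GFP response relative to DMSO above a set limit, near screen average plus 3 SD, cut at about 150% in these data; inconclusive means fewer than 70 cells counted for the yeast strain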;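 further: median GFP channel fluorescence of the gated AGP1 strain per well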
# DSG3 Ab inh – blocks pemphigus antibody binding to human desmoglein-3. DSG3-coupled beads, scFv-anti-DSG3-GFP binding, flow cytometry; stronger effect = lower value. AID 588358. 310,000 tested, 0.48% active. binding (percent of control), % at 10 µM;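 active means binding more than 3 SD below its plate's average and above zero; inconclusive means below that plate limit but binding exactly zero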;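 further: hits lower antibody fragment binding to DSG3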
# MEP2 TOR yeast – yeast TOR pathway MEP2-GFP modulation; S. cerevisiae MEP2-GFP strain, flow cytometry GFP, 3 h; 100% = DMSO control level; GFP response vs DMSO, % at 10 µM; 330,000 tested, 0.51% active;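 active means GFP response versus DMSO above a set limit, roughly screen mean plus 3 SD, cut at about 180% in these data; inconclusive means fewer than 70 cells counted for a yeast strain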;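 further: median GFP fluorescence of the barcode-gated MEP2-GFP cells per well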
# RPL19A TOR yeast – yeast TOR pathway RPL19A-GFP modulation | S. cerevisiae RPL19A-GFP strain, flow cytometry, 3 h; stronger effect = lower value | 330,000 tested, 0.3% active | percent response vs DMSO, % at 10 µM;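 active means percent response vs DMSO below 50%; inconclusive means fewer than 70 events counted for the yeast strain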;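 further: median channel GFP fluorescence of the barcoded RPL19A-GFP strain; ratio of sample median GFP to plate DMSO average so 100% = DMSO; lower means less RPL19A-GFP as with rapamycin TOR inhibition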
# An asterisk follows results filed as active; i = inactive; ? = inconclusive; / = no result shown; + = active, no number; [ ] = dose if it differs, or a comment.
SMILES,LAP4 TOR yeast,CIT2-GFP yeast,AGP1-GFP MLPCN,DSG3 Ab inh,MEP2 TOR yeast,RPL19A TOR yeast
C=CCOc1ccc(/C=C/C(=O)OCC(=O)N(C)C2CCS(=O)(=O)C2)cc1 (configuration not stated),90,119,107,/,112,120
Cc1ccc(-c2ccc(CCC(=O)O)n2-c2cccc(C(=O)O)c2)cc1,107,112,109,89,113,112
CS(=O)(=O)c1ccc2nc(NC(=O)Nc3ccccc3F)sc2c1,87,109,95,88*,108,102
Cn1c(SCc2cccc(F)c2)nnc1-c1cnccn1,109,88,98,77*,99,98
CCC(C(=O)NC1CCCC1)N(C(=O)Cn1nnc(-c2ccc(C)o2)n1)c1cccc(OC)c1 (configuration not stated),97,103,100,104,107,109
CC1CCN(S(=O)(=O)c2cccc(C(=O)Nc3nccs3)c2)CC1,166*,152*,112,100,214*,105
CCCCNC(=O)c1cc2c(=O)n3cccc(C)c3nc2n(Cc2ccncc2)c1=N,98,106,93,92,132,35*
COc1ccccc1NC(=O)c1ccc2c(c1)N(CC#N)C(=O)C(C)(C)O2,102,97,106,117,108,106
CCOC(=O)N1CCC(NC(=O)c2cc3c(-c4cccc(OC)c4)nn(C)c3s2)CC1,214*,90,100,90,97,55
Cn1nc(C(C)(C)C)c([N+](=O)[O-])c1C(=O)N1CCOCC1,70,?,?,104,231*[may fluoresce violet],48*[may fluoresce violet]
CC(=O)c1cccc(S(=O)(=O)N2CCn3cccc3C2C)c1 (configuration not stated),102,97,106,105,103,101
CS(=O)(=O)c1ccc2nc(NC(=O)CN3C(=O)NC4(CCCC4)C3=O)sc2c1,96,94,97,107,98,94
CCn1c(C)nc2cc(C(=O)NNC(=O)CN(C)S(=O)(=O)c3ccc(NC(C)=O)cc3)ccc21,104,105,107,106,107,106
COCc1cc(C)n(CC(=O)Nc2ccccc2OC)c(=O)c1C#N,88,?,?,/,571*[may fluoresce violet],48*[may fluoresce violet]
CC(OC(=O)c1cc2sccc2n1C)C(=O)NCc1cccs1 (configuration not stated),96,92,93,97,94,92
Cn1c(=O)c2c(nc(Br)n2Cc2ccccc2Cl)n(C)c1=O,98,95,102,108,104,102
Cc1ccc(C(=O)CCS(=O)(=O)c2ccc(F)cc2)cc1,102,121,107,109,96,97
CCCc1nnc(NC(=O)c2cc3ccccc3oc2=O)s1,88,92,84,113,92,89
COc1cc2cc(C(N)=O)c(N)nc2cc1OC,97,?,?,101,216*[may fluoresce violet],44*[may fluoresce violet]
COc1ccc(NC(=O)c2cc3c(COC(C)=O)cnc(C)c3oc2=Nc2cccc(C(=O)O)c2)c(OC)c1,/,95,101,66*,109,98
CCOC(=O)c1c(NC(=O)C2C3C=CC(C3)C2C(=O)O)sc2c1CCCC2 (configuration not stated),96,100,93,37*,97,96
COc1ccc(OC)c(NC(=O)C2CCN(S(=O)(=O)c3cccs3)CC2)c1,94,103,111,97,104,102
Cc1nn(Cc2ccccc2)c(Cl)c1C(=O)NCc1ccc(C)n1C,104,95,98,102,101,98
COc1cc(OC)cc(C(=O)NC(=S)NNC(=O)c2cnccn2)c1,94,101,101,93,101,106
COc1ccc(NC(=O)Cc2ccsc2)c(OC)c1,81,?,?,/,343*[may fluoresce violet],46*[may fluoresce violet]
COc1ccc2nc(C)c(C(N)=O)cc2c1,?,85,?,95,?,?
CC(C)CCC1(CCNC(C)c2cccs2)CCOC(C)(C)C1 (configuration not stated),102,96,109,105,102,106
COc1ccc(-n2nc3c(N4CCC(C(=O)N5CCC(C)CC5)CC4)nnc(C)c3c2C)cc1,69,?,?,178,258*[may fluoresce violet],51
